# About 79,000 compounds went through this panel and 15% of them were active in at least one assay; those are over-represented in the sample as a whole. A number with no mark means an inactive call. The source made the active and inactive calls. Cut-off read from the data, not from the text of the source: active = growth inhibition above about 70%; inactive = the rest.
# How the values were obtained:
# [1] = NCI Yeast Anticancer Drug Screen. Data for the rad52 strain (AID 147);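 note: 0% = growth of vehicle-treated control cultures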; settings: S. cerevisiae rad52 mutant growth inhibition, active compounds read high
# Procedure, shortened: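 Here a repair-compromised yeast strain receives each compound; its growth is then quantified and normalised to vehicle-only controls.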
# [2] = NCI Yeast Anticancer Drug Screen. Data for the wt1 strain (AID 149);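 note: 0% = growth of vehicle-treated wt1 cultures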; settings: S. cerevisiae wt1 strain (SPY 50644) growth inhibition, active compounds read high
# Procedure, shortened: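 Readout: yeast growth inhibition, normalised to vehicle controls, in the wt1 strain exposed to test compounds.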
# [3] = NCI Yeast Anticancer Drug Screen. Data for the rad50EPP+ strain (AID 151);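 note: 0% = growth of vehicle-treated control cultures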; settings: S. cerevisiae rad50 mutant strain, active compounds read high
# Procedure, shortened: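 Read-out is yeast growth inhibition relative to vehicle; cells used were the rad50EPP+ strain.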
# [4] = NCI Yeast Anticancer Drug Screen. Data for the mgt1 strain (AID 153); settings: S. cerevisiae mgt1 mutant growth inhibition, active compounds read high
# Procedure, shortened: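 Measured: inhibition of mgt1 yeast growth by compound, normalized to vehicle-treated cultures.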
# [5] = NCI Yeast Anticancer Drug Screen. Data for the rad50 strain (AID 155);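 note: 0% = growth of vehicle-only cultures of the same strain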; settings: S. cerevisiae rad50 strain growth inhibition, active compounds read high
# Procedure, shortened: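 Compounds were tested on a yeast strain with an engineered DNA damage repair alteration; the reported value is growth inhibition normalised to vehicle treatment.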
# [6] = NCI Yeast Anticancer Drug Screen. Data for the mec2-1 strain (AID 157); settings: S. cerevisiae mec2-1 strain, active compounds read high
# Procedure, shortened: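 Using mec2-1 yeast: add compound, measure growth, express inhibition versus vehicle-treated cultures.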
# [7] = NCI Yeast Anticancer Drug Screen. Data for the rad14 strain (AID 159);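 note: 0% = growth of vehicle-treated control cultures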; settings: S. cerevisiae rad14 strain growth inhibition, active compounds read high
# Procedure, shortened: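 Compound-treated yeast with a defined DNA-repair lesion; growth inhibition normalised to vehicle-treated cultures.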
# [8] = NCI Yeast Anticancer Drug Screen. Data for the sgs1 mgt1 strain (AID 161);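 note: 0% = growth of cultures given vehicle only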; settings: S. cerevisiae sgs1 mgt1 strain, active compounds read high
# Procedure, shortened: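 Compounds are added to genetically altered yeast, and growth is compared with cultures given vehicle alone to give percent inhibition.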
# [9] = NCI Yeast Anticancer Drug Screen. Data for the CLN2oe strain (AID 163);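 note: 0% = growth of vehicle-only control cultures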; settings: S. cerevisiae CLN2oe strain, active compounds read high
# Procedure, shortened: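 Whole-cell yeast growth assay. A strain engineered for altered cell-cycle control received compound, and inhibition relative to vehicle-treated cultures was recorded.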
# [10] = NCI Yeast Anticancer Drug Screen. Data for the cln2 rad14 strain (AID 165);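 note: 0% = growth equal to vehicle treated cultures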; settings: S. cerevisiae cln2 rad14 strain, active compounds read high
# Procedure, shortened: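 Yeast strain cln2 rad14, bearing defects in cell cycle control and DNA repair, serves as the test system; values reflect growth inhibition compared with vehicle.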
# [11] = NCI Yeast Anticancer Drug Screen. Data for the bub3 strain (AID 167); settings: S. cerevisiae bub3 mutant strain, active compounds read high
# Procedure, shortened: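 Growth of a checkpoint-deficient yeast mutant is measured after compound exposure. Values represent inhibition relative to vehicle.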
# [12] = NCI Yeast Anticancer Drug Screen. Data for the mlh1 strain (AID 171);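 note: 0% = growth of vehicle-treated control cultures of the same strain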; settings: S. cerevisiae mlh1 strain growth inhibition, active compounds read high
# Procedure, shortened: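 A yeast strain with a defined genetic lesion serves as the test organism. Cultures receive compound or vehicle, and growth is measured.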
# [13] = NCI Yeast Anticancer Drug Screen. Data for the sgs1 strain (AID 173);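 note: 0% = growth of vehicle-only control cultures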; settings: S. cerevisiae sgs1 mutant, active compounds read high
# Procedure, shortened: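 A genetically defined yeast mutant is incubated with the test compound, and its growth is compared to that of the same strain given vehicle.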
# [14] = NCI Yeast Anticancer Drug Screen. Data for the mlh1 rad18 strain (AID 175); settings: S. cerevisiae mlh1 rad18 strain growth inhibition, active compounds read high
# Procedure, shortened: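 Steps: expose repair-defective yeast to compound; measure growth; express inhibition against vehicle-treated controls.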
# [15] = NCI Yeast Anticancer Drug Screen. Data for the rad18 strain (AID 177); settings: S. cerevisiae rad18 mutant growth inhibition, active compounds read high
# Procedure, shortened: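 Measured value is growth inhibition of a yeast strain bearing a DNA repair alteration, referenced to vehicle-treated cells.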
# [16] = at 5.0 µM (retest, dose inferred, filed as 0.5)
# [17] = at 50.0 µM (retest, dose inferred, filed as 5.0)
smiles,measurement,setting,value
COc1cc2c(cc1OC)[C@@H](Nc1ccc(C#N)cc1)C1COC(=O)[C@@H]1C2c1cc(OC)c(O)c(OC)c1 (stereo partly drawn),growth inhibition,[1]; at 1.2 µM,14%
same,growth inhibition,[1]; at 3.7 µM,52%
same,growth inhibition,[1]; at 11.0 µM,81% (active)
same,growth inhibition,[1]; at 33.0 µM,91% (active)
same,growth inhibition,[1]; at 100.0 µM,93% (active)
same,growth inhibition,[2]; at 1.2 µM,-34%
same,growth inhibition,[2]; at 3.7 µM,-33%
same,growth inhibition,[2]; at 11.0 µM,-9%
same,growth inhibition,[2]; at 33.0 µM,6%
same,growth inhibition,[2]; at 100.0 µM,79% (active)
same,growth inhibition,[3]; at 1.2 µM,-15%
same,growth inhibition,[3]; at 3.7 µM,-11%
same,growth inhibition,[3]; at 11.0 µM,-1%
same,growth inhibition,[3]; at 33.0 µM,6%
same,growth inhibition,[3]; at 100.0 µM,20%
same,growth inhibition,[4]; at 1.2 µM,-17%
same,growth inhibition,[4]; at 3.7 µM,-19%
same,growth inhibition,[4]; at 11.0 µM,12%
same,growth inhibition,[4]; at 33.0 µM,20%
same,growth inhibition,[4]; at 100.0 µM,83% (active)
same,growth inhibition,[5]; at 1.2 µM,24%
same,growth inhibition,[5]; at 3.7 µM,70% (active)
same,growth inhibition,[5]; [16],88% (active)
same,growth inhibition,[5]; at 11.0 µM,90% (active)
same,growth inhibition,[5]; at 33.0 µM,93% (active)
same,growth inhibition,[5]; [17],97% (active)
same,growth inhibition,[5]; at 50.0 µM,88% (active)
same,growth inhibition,[5]; at 100.0 µM,95% (active)
same,growth inhibition,[6]; at 1.2 µM,-22%
same,growth inhibition,[6]; at 3.7 µM,5%
same,growth inhibition,[6]; [16],11%
same,growth inhibition,[6]; at 11.0 µM,15%
same,growth inhibition,[6]; at 33.0 µM,70% (active)
same,growth inhibition,[6]; [17],98% (active)
same,growth inhibition,[6]; at 50.0 µM,91.5% (active)
same,growth inhibition,[6]; at 100.0 µM,91% (active)
same,growth inhibition,[7]; at 1.2 µM,-12%
same,growth inhibition,[7]; at 3.7 µM,-8%
same,growth inhibition,[7]; at 11.0 µM,0%
same,growth inhibition,[7]; at 33.0 µM,22%
same,growth inhibition,[7]; at 100.0 µM,81% (active)
same,growth inhibition,[8]; [16],17%
same,growth inhibition,[8]; [17],96% (active)
same,growth inhibition,[8]; at 50.0 µM,88% (active)
same,growth inhibition,[9]; at 1.2 µM,-5%
same,growth inhibition,[9]; at 3.7 µM,19%
same,growth inhibition,[9]; at 11.0 µM,11%
same,growth inhibition,[9]; at 33.0 µM,38%
same,growth inhibition,[9]; at 100.0 µM,84% (active)
same,growth inhibition,[10]; [16],7%
same,growth inhibition,[10]; [17],91% (active)
same,growth inhibition,[10]; at 50.0 µM,82% (active)
same,growth inhibition,[11]; at 1.2 µM,-32%
same,growth inhibition,[11]; at 3.7 µM,-13%
same,growth inhibition,[11]; [16],-54%
same,growth inhibition,[11]; at 11.0 µM,-22%
same,growth inhibition,[11]; at 33.0 µM,15%
same,growth inhibition,[11]; [17],95% (active)
same,growth inhibition,[11]; at 50.0 µM,89.2% (active)
same,growth inhibition,[11]; at 100.0 µM,78% (active)
same,growth inhibition,[12]; at 1.2 µM,-3%
same,growth inhibition,[12]; at 3.7 µM,9%
same,growth inhibition,[12]; at 11.0 µM,16%
same,growth inhibition,[12]; at 33.0 µM,33%
same,growth inhibition,[12]; at 100.0 µM,81% (active)
same,growth inhibition,[13]; at 1.2 µM,-20%
same,growth inhibition,[13]; at 3.7 µM,-14%
same,growth inhibition,[13]; at 11.0 µM,-2%
same,growth inhibition,[13]; at 33.0 µM,39%
same,growth inhibition,[13]; at 100.0 µM,85% (active)
same,growth inhibition,[14]; [16],9%
same,growth inhibition,[14]; [17],94% (active)
same,growth inhibition,[14]; at 50.0 µM,86.7% (active)
same,growth inhibition,[15]; at 1.2 µM,-30%
same,growth inhibition,[15]; at 3.7 µM,-8%
same,growth inhibition,[15]; at 11.0 µM,-5%
same,growth inhibition,[15]; at 33.0 µM,13%
same,growth inhibition,[15]; at 100.0 µM,84% (active)
